This is part of a sample that, as a whole, favours compounds with a hit. Of some 79,000 tested, about 15% had one in any assay. Activity calls are given as the source filed them. No stated cut-off is given here; in the data, active means growth inhibition above about 70%; inactive means the rest.

One assay is described as follows: NCI Yeast Anticancer Drug Screen. Data for the mec2-1 strain (AID 157). The settings on record: S. cerevisiae mec2-1 strain, at 50.0 µM, active compounds read high. The gist of the method: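 Mutant yeast (mec2-1) grown with compound; growth inhibition relative to vehicle control reported.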
With `NC(N)=NC(N)=Nc1ccc(Cl)cc1`, the growth inhibition was -2.65% (inactive).
Still for that read-out and setting: for `O=C(CBr)OCCCS(=O)(=O)O` the value was -34.4% (inactive).
As to `c1ccc2c(C3NCCc4[nH]cnc43)cccc2c1` (centres undefined), the growth inhibition was 1.85% (inactive).
With `C[N+]1([O-])C2CCC1CC(OC(=O)C(O)c1ccccc1)C2` (centres undefined), the growth inhibition was -21.2% (inactive).
In the case of `Clc1cccc(NC2=NCCS2)c1`, the growth inhibition was -32.6% (inactive).
Same read-out and setting: as for `Cn1cnc([N+](=O)[O-])c1C(=O)O` (tested in a mixture with another compound), the figure is -3.55% (inactive).
As for `CC1NCCc2cc(O)c(O)cc21` (centres undefined), the growth inhibition is 6.3% (inactive).
Consider `O=c1c2ccccc2[nH]c(=S)n1-c1cccc(Cl)c1`, for which the growth inhibition was 16.1% (inactive).
The same measure, in the same setting: for `Cc1ccc(-n2c(=O)[nH]c3ccccc3c2=O)cc1[N+](=O)[O-]` the value was 12.3% (inactive); for `COc1cccc(N=C(N)N[N+](=O)[O-])c1`, -32% (inactive).
Same read-out and setting: as for `O=c1c2ccc(Cl)cc2[nH]c(=S)n1-c1ccc(Cl)cc1`, the figure is -9.25% (inactive).
Take `O=C1C(Cl)=C(Cl)C1(Cl)Cl`: the growth inhibition is -20.4% (inactive).
Regarding `CCOC(=O)c1ccc2nc(-c3ccc(S(=O)(=O)F)cc3)cc(Cl)c2c1`, the growth inhibition was -9.95% (inactive).
`COc1ccc(CC[N+](C)(C)C)cc1`: the growth inhibition was -2.5% (inactive).
Still for that read-out and setting: as for `O=[N+]([O-])c1ccc(C[N+]23CCN(CC2)CC3)cc1`, the figure is -16.7% (inactive); as for `COc1ccccc1NC1=NCCS1`, -12.9% (inactive).
The same measure, in the same setting: for `COc1ccc(-n2c(=S)[nH]c3ccccc3c2=O)cc1` the value was -9.7% (inactive).
Still for that read-out and setting: for `CSC(=S)NNC(=O)c1cccc(S(=O)(=O)F)c1` the value was -8.8% (inactive).
Consider `CN1C2c3ccccc3C3C4c5ccccc5C(C31)C(C2[N+](=O)[O-])N4C` (centres undefined), for which the growth inhibition was -30.8% (inactive).
In the case of `Cc1cccc(-c2cc(Cl)c3cc(S(=O)(=O)F)ccc3n2)c1`, the growth inhibition is -25.4% (inactive).

The next assay can be described thus: NCI Yeast Anticancer Drug Screen. Data for the cln2 rad14 strain (AID 165).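 Further: 0% = growth equal to vehicle treated cultures.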 The following applies: S. cerevisiae cln2 rad14 strain, at 50.0 µM, active compounds read high. The essentials:
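Readout is yeast growth inhibition versus vehicle-treated controls, using a strain with cln2 and rad14 alterations exposed to compound.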
`CO[C@@]12[C@@H]3N[C@@H]3CN1C1=C(C(=O)C(Nc3ccc(O)cc3C)=C(C)C1=O)[C@@H]2COC(N)=O`: the growth inhibition was 44.4% (inactive).
For the compound `O=C(CCBr)Nc1ccc(Cl)cc1C(=O)c1ccccc1`, the growth inhibition was -2% (inactive).
Same read-out and setting: for `C/C=C1/CN2CCC1CC2C(O)c1ccnc2ccc(OCCO)cc12` (centres undefined) the value was -9.35% (inactive); for `C/C=C/C(=O)[O-].C/C=C/C(=O)[O-].N.N.N.N.[Co+3].[O-][Cl+3]([O-])([O-])[O-]`, 25.1% (inactive).
As to `NC(N)=NC(N)=Nc1ccc(Cl)cc1`, the growth inhibition is 2.8% (inactive).
Still for that read-out and setting: for `c1ccc2c(C3NCCc4[nH]cnc43)cccc2c1` (centres undefined) the value was -18.3% (inactive); for `Cn1cnc([N+](=O)[O-])c1C(=O)O` (tested in a mixture with another compound), -18.4% (inactive).
Turning to `Cc1ccc(-n2c(=O)[nH]c3ccccc3c2=O)cc1[N+](=O)[O-]`, the growth inhibition is 23.2% (inactive).

A further assay in a line: NCI Yeast Anticancer Drug Screen. Data for the bub3 strain (AID 167). The settings on record: S. cerevisiae bub3 mutant strain, at 50.0 µM, active compounds read high. The essentials: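 Growth of a checkpoint-deficient yeast mutant is measured after compound exposure. Values represent inhibition relative to vehicle.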
As for `CO[C@@]12[C@@H]3N[C@@H]3CN1C1=C(C(=O)C(Nc3ccc(O)cc3C)=C(C)C1=O)[C@@H]2COC(N)=O`, the growth inhibition was -14.6% (inactive).
Consider `O=C(CCBr)Nc1ccc(Cl)cc1C(=O)c1ccccc1`, for which the growth inhibition is 54.8% (inactive).
Still for that read-out and setting: for `C/C=C1/CN2CCC1CC2C(O)c1ccnc2ccc(OCCO)cc12` (centres undefined) the value was -24.6% (inactive); for `C/C=C/C(=O)[O-].C/C=C/C(=O)[O-].N.N.N.N.[Co+3].[O-][Cl+3]([O-])([O-])[O-]`, 7.3% (inactive); for `c1ccc2c(C3NCCc4[nH]cnc43)cccc2c1` (centres undefined), -32% (inactive).
On to `Cn1cnc([N+](=O)[O-])c1C(=O)O` (tested in a mixture with another compound), for which the growth inhibition was 27.3% (inactive).
On the same count and under the same terms, for `Cc1ccc(-n2c(=O)[nH]c3ccccc3c2=O)cc1[N+](=O)[O-]` the value was 35.4% (inactive).

A short description of the next assay: NCI Yeast Anticancer Drug Screen. Data for the mlh1 rad18 strain (AID 175). The settings on record: S. cerevisiae mlh1 rad18 strain growth inhibition; at 50.0 µM; active compounds read high. The gist of the method:
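Genetically defined yeast (DNA repair-deficient) exposed to compounds; growth inhibition determined relative to vehicle.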
Regarding `CO[C@@]12[C@@H]3N[C@@H]3CN1C1=C(C(=O)C(Nc3ccc(O)cc3C)=C(C)C1=O)[C@@H]2COC(N)=O`, the growth inhibition was 71% (active).
Still for that read-out and setting: as for `COc1ccc(C(=O)OC2CC3CCC(C2)N3)cc1OC` (centres undefined), the figure is 22.8% (inactive); as for `Cc1ccc(-n2c(=S)[nH]c3ccccc3c2=O)cc1F`, -18.1% (inactive).
Turning to `CCCOP(=O)(CCl)OCCC`, the growth inhibition was 8.25% (inactive).
Regarding `COc1ccc(S(=O)(=O)F)cc1NC(=O)c1ccc2ccccc2c1O`, the growth inhibition was 41.6% (inactive).
Consider `O=C(CBr)OCS(=O)(=O)O`, for which the growth inhibition was -6.2% (inactive).
The same measure, in the same setting: as for `NC(=O)NNc1ccc([N+](=O)[O-])cc1[N+](=O)[O-]`, the figure is 14.8% (inactive).
As to `C/C=C1\CN2CCC1CC2C(O)c1ccnc2ccc(O)cc12` (centres undefined), the growth inhibition was 32.2% (inactive).
As for `CC(Cc1ccccc1)N(C)CC1C(=O)C2CCC1C2` (centres undefined), the growth inhibition was 6.25% (inactive).
Still for that read-out and setting: as for `c1ccc2c(c1)O[As](O[As]1Oc3ccccc3O1)O2`, the figure is 10.2% (inactive); as for `C/C=C1/CN2CCC1CC2C(O)c1ccnc2ccc(OCCO)cc12` (centres undefined), 24.9% (inactive); as for `CN1CCN(c2ccc(Cl)cc2)CC1`, 0.7% (inactive).
The same measure, in the same setting: as for `NC(=NC1CCCCCCCCCCC1)N[N+](=O)[O-]`, the figure is 12.3% (inactive); as for `O=C(/C=C/c1ccccc1)NCCc1cnc[nH]1`, 16.4% (inactive).
Still for that read-out and setting: for `C/C=C/C(=O)[O-].C/C=C/C(=O)[O-].N.N.N.N.[Co+3].[O-][Cl+3]([O-])([O-])[O-]` the value was -3.5% (inactive).
As to `Cc1ccc(-n2c(=S)[nH]c3ccccc3c2=O)cc1`, the growth inhibition is -20.9% (inactive).
On the same count and under the same terms, as for `CNCCc1ccc(O)c(O)c1`, the figure is -6.15% (inactive); as for `Cc1ccc(-c2cc(Cl)c3cc(S(=O)(=O)F)ccc3n2)cc1`, -9.1% (inactive).
Turning to `Brc1ccc(C[N+]23CCN(CC2)CC3)cc1`, the growth inhibition is -16% (inactive).
Turning to `NC(N)=NC(N)=Nc1ccc(Cl)cc1`, the growth inhibition was -1.55% (inactive).
On the same count and under the same terms, for `O=C(CBr)OCCCS(=O)(=O)O` the value was -33.8% (inactive); for `c1ccc2c(C3NCCc4[nH]cnc43)cccc2c1` (centres undefined), 4.65% (inactive); for `C[N+]1([O-])C2CCC1CC(OC(=O)C(O)c1ccccc1)C2` (centres undefined), 3.4% (inactive).
In the case of `Clc1cccc(NC2=NCCS2)c1`, the growth inhibition is -40.8% (inactive).
On the same count and under the same terms, for `Cn1cnc([N+](=O)[O-])c1C(=O)O` (tested in a mixture with another compound) the value was -1% (inactive); for `CC1NCCc2cc(O)c(O)cc21` (centres undefined), 40% (inactive).
With `O=c1c2ccccc2[nH]c(=S)n1-c1cccc(Cl)c1`, the growth inhibition is 27.4% (inactive).
On the same count and under the same terms, for `Cc1ccc(-n2c(=O)[nH]c3ccccc3c2=O)cc1[N+](=O)[O-]` the value was 26.6% (inactive); for `COc1cccc(N=C(N)N[N+](=O)[O-])c1`, -7.25% (inactive); for `O=c1c2ccc(Cl)cc2[nH]c(=S)n1-c1ccc(Cl)cc1`, 11% (inactive).
On the same count and under the same terms, for `O=C1C(Cl)=C(Cl)C1(Cl)Cl` the value was -2.65% (inactive); for `CCOC(=O)c1ccc2nc(-c3ccc(S(=O)(=O)F)cc3)cc(Cl)c2c1`, 23.5% (inactive); for `COc1ccc(CC[N+](C)(C)C)cc1`, 32.5% (inactive).
For the compound `O=[N+]([O-])c1ccc(C[N+]23CCN(CC2)CC3)cc1`, the growth inhibition is 3.8% (inactive).
The same measure, in the same setting: as for `COc1ccccc1NC1=NCCS1`, the figure is 15.4% (inactive); as for `COc1ccc(-n2c(=S)[nH]c3ccccc3c2=O)cc1`, 4.8% (inactive); as for `CSC(=S)NNC(=O)c1cccc(S(=O)(=O)F)c1`, 50.7% (inactive).
Consider `CN1C2c3ccccc3C3C4c5ccccc5C(C31)C(C2[N+](=O)[O-])N4C` (centres undefined), for which the growth inhibition was -13.5% (inactive).
Same read-out and setting: for `Cc1cccc(-c2cc(Cl)c3cc(S(=O)(=O)F)ccc3n2)c1` the value was -33.4% (inactive).
